Laboratory results as given in PubChem BioAssay (Tox21).
Records with an inconclusive call do not appear. The source made the active and inactive calls. The call rests on the fitted dose curve; in most records, active means well fitted curve in the direction sought with a large enough effect in the repeat runs; inconclusive means weak or mixed curves; inactive means no such curve, though single readings can be large; an effect the other way counts as inactive or inconclusive.

Key:
[1] = qHTS RealTime-Glo MT Cell Viability Assay in HepG2 cells - 8 hour (AID 1224873); further: nearly all actives have a fitted effect of over 55% in size
How it was run: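 HepG2 cells mixed with RealTime-Glo MT reagents (NanoLuc plus cell-permeant prosubstrate) were seeded at 600 cells/well, incubated 5 h at 37 C/5% CO2, then pinned with compounds in DMSO; nonlytic luminescence tracked viability during 40 h treatment.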

[2] = qHTS RealTime-Glo MT Cell Viability Assay in HEK293 cells - 40 hour (AID 1224874); conditions: RealTime-Glo luminescence; max response: stronger effect = lower value; further: nearly all actives have a fitted effect of over 50% in size; further: potency means the concentration at half of the fitted maximal effect
How it was run: (§1)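 Tox21 screen in HEK293 using RealTime-Glo MT chemistry, with cells and reagent co-dispensed. Luminescence proportional to viable cell number was captured at intervals during 40 h compound exposure at 37 C.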

[3] = A CellTox Green Cytotoxicity Assay to monitor cytotoxicity in HEK293 cells - 24 hour (AID 1224875); further: series mostly up to about 77 µM; nearly all actives have a fitted effect of over 45% in size
How it was run: (§2)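 Seeding of HEK293 cells together with cytotoxicity dye preceded a 5 h incubation at 37 C/5% CO2. Test compounds in DMSO were then added and fluorescence monitored across 40 h.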

[4] = A CellTox Green Cytotoxicity Assay to monitor cytotoxicity in HepG2 cells - 16 hour (AID 1224876); further: nearly all actives have a fitted effect of over 45% in size
How it was run: (§3)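 Nonlytic assay: viable cells exclude the dye, so fluorescence scales with cell death. HepG2 at 600 cells/well, compounds added after 5 h, signal read across 40 h.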

[5] = qHTS RealTime-Glo MT Cell Viability Assay in HepG2 cells - 32 hour (AID 1224877); further: nearly all actives have a fitted effect of over 55% in size
How it was run: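 Viability was tracked continuously by NanoLuc luminescence from prosubstrate reduced by living HepG2 cells, at successive time points over 40 h of compound exposure. Cells with reagent were preincubated 5 h at 37 °C before compound addition.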

[6] = A CellTox Green Cytotoxicity Assay to monitor cytotoxicity in HepG2 cells - 24 hour (AID 1224878); further: nearly all actives have a fitted effect of over 45% in size
How it was run: as §3

[7] = A CellTox Green Cytotoxicity Assay to monitor cytotoxicity in HepG2 cells - 40 hour (AID 1224879); further: nearly all actives have a fitted effect of over 40% in size
How it was run: as §3

[8] = qHTS RealTime-Glo MT Cell Viability Assay in HEK293 cells - 0 hour (AID 1224880); further: top concentration of the series differs between compounds; nearly all actives have a fitted effect of over 45% in size
How it was run: as §1

[9] = A CellTox Green Cytotoxicity Assay to monitor cytotoxicity in HEK293 cells - 32 hour (AID 1224881); further: nearly all actives have a fitted effect of over 40% in size
How it was run: as §2

[10] = A CellTox Green Cytotoxicity Assay to monitor cytotoxicity in HepG2 cells - 0 hour (AID 1224882); further: nearly all actives have a fitted effect of over 35% in size
How it was run: as §3
On the % scale 0 is the no-effect control and ±100 the full control effect.

CC(C)NCC(O)COc1ccc(COCCOC(C)C)cc1 (stereo not drawn)
inactive: outcome [1] | max response [2] 3.86% | outcome [3] | outcome [4] | outcome [5] | outcome [6] | Potency [7] | Potency [8] | Potency [9]

COC(=O)CCCCCCCC(=O)OC
inactive: outcome [1] | max response [2] 11.9% | outcome [3] | outcome [4] | outcome [5] | outcome [6] | Potency [7] | Potency [8] | Potency [9] | outcome [10]

CC/C=C\CC1=C(C)CCC1=O
inactive: outcome [1] | max response [2] 0.983% | outcome [3] | outcome [4] | outcome [5] | outcome [6] | Potency [7] | Potency [8] | Potency [9] | outcome [10]

C[Si](C)=O
inactive: viability change, negative = cytotoxic [1] 1.52% [at 6.97 µM] | max response [2] 0.522% | activity change [3] 9.97% [at 6.97 µM] | cytotoxicity increase [4] -6.23% [at 6.97 µM] | activity change, negative = cytotoxic [5] 0.305% [at 6.97 µM] | cytotoxicity [6] -4.98% [at 6.97 µM] | cytotoxicity increase [7] -11.7% [at 6.97 µM] | activity change, negative = cytotoxicity [8] -1.57% [at 6.97 µM] | cytotoxicity increase [9] 10.3% [at 6.97 µM]

COc1cc(NS(=O)(=O)c2ccc(N)cc2)nc(OC)n1
inactive: outcome [1] | max response [2] 5.69% | outcome [3] | outcome [4] | outcome [5] | outcome [6] | Potency [7] | Potency [8] | Potency [9] | outcome [10]

Brc1ccc(-c2ccccc2)cc1
inactive: outcome [1] | max response [2] 1.08% | outcome [3] | outcome [4] | outcome [5] | outcome [6] | Potency [7] | Potency [8] | Potency [9] | outcome [10]

CCOc1cc([N+](=O)[O-])c(OCC)cc1N1CCOCC1
active: Potency [2] 15.5 µM
inactive: outcome [1] | outcome [3] | outcome [4] | outcome [5] | outcome [6] | Potency [7] | Potency [8] | Potency [9] | outcome [10]

CC(=O)Nc1ccc(S(=O)(=O)Nc2ccc([N+](=O)[O-])cc2)cc1
inactive: outcome [1] | max response [2] -8.9% | outcome [3] | outcome [4] | outcome [5] | outcome [6] | Potency [7] | Potency [8] | Potency [9] | outcome [10]

CO[C@@H]1[C@@H](OC(N)=O)[C@@H](O)[C@H](Oc2ccc3c(O)c(NC(=O)c4ccc(O)c(CC=C(C)C)c4)c(=O)oc3c2C)OC1(C)C
inactive: outcome [1] | max response [2] 7.28% | outcome [3] | outcome [4] | outcome [5] | outcome [6] | Potency [7] | Potency [8]

O=C(O)Cc1cn(-c2ccccc2)nc1-c1ccc(Cl)cc1
inactive: outcome [1] | max response [2] -3.35% | outcome [3] | outcome [4] | outcome [5] | outcome [6] | Potency [7] | Potency [8] | Potency [9] | outcome [10]

Oc1cn2c(n1)Nc1ccc(Cl)c(Cl)c1C2
inactive: viability change, negative = cytotoxic [1] -0.13% [at 15.8 µM] | max response [2] 10.9% | activity change [3] -3.58% [at 15.8 µM] | cytotoxicity increase [4] -4.2% [at 15.8 µM] | activity change, negative = cytotoxic [5] -1.97% [at 15.8 µM] | cytotoxicity [6] -5.44% [at 15.8 µM] | cytotoxicity increase [7] -8.09% [at 15.8 µM] | activity change, negative = cytotoxicity [8] -2.73% [at 15.8 µM]

CC(C)C(=O)OCc1cccc(OC(=O)[C@@H]2N3C(=O)[C@@H](NC(=O)Cc4ccccc4)[C@H]3SC2(C)C)c1
inactive: outcome [1] | max response [2] 0.269% | outcome [3] | outcome [4] | outcome [5] | outcome [6] | Potency [7] | Potency [8] | Potency [9] | outcome [10]

O=C1O[C@@H]2[C@@H](O)[C@H](O)O[C@@H]2[C@H]1O
inactive: outcome [1] | max response [2] -0.399% | outcome [3] | outcome [4] | outcome [5] | outcome [6] | Potency [7] | Potency [8] | Potency [9] | outcome [10]

Cc1cc2cc3c(C)cc(=O)oc3c(C)c2o1
inactive: outcome [1] | max response [2] -18.2% | outcome [3] | outcome [4] | outcome [5] | outcome [6] | Potency [7] | Potency [8] | Potency [9] | outcome [10]

O=C(O)CCSSCCC(=O)O
inactive: outcome [1] | max response [2] 7.07% | outcome [3] | outcome [4] | outcome [5] | outcome [6] | Potency [7] | Potency [8] | Potency [9]

c1ccc2nccnc2c1
inactive: outcome [1] | max response [2] 5.36% | outcome [3] | outcome [4] | outcome [5] | outcome [6] | Potency [7] | Potency [8] | Potency [9] | outcome [10]

C[C@@H](O)[C@H]1C(=O)N2C(C(=O)O)=C(SCCN=CN)C[C@H]12
inactive: outcome [1] | max response [2] 2.62% | outcome [3] | outcome [4] | outcome [5] | outcome [6] | Potency [7] | Potency [8] | Potency [9] | outcome [10]

CCC(CC)CO
inactive: outcome [1] | max response [2] 3.01% | outcome [3] | outcome [4] | outcome [5] | outcome [6] | Potency [7] | Potency [8]

CCCC/C=C\CCCCCCCCCC=O
inactive: outcome [1] | max response [2] -10.9% | outcome [3] | outcome [4] | outcome [5] | outcome [6] | Potency [7] | Potency [8] | Potency [9] | outcome [10]

COc1nccnc1NS(=O)(=O)c1ccc(N)cc1
inactive: outcome [1] | max response [2] 2.98% | outcome [3] | outcome [4] | outcome [5] | outcome [6] | Potency [7] | Potency [8] | Potency [9] | outcome [10]

COc1ccc(Br)c(C)c1
inactive: outcome [1] | max response [2] 4.1% | outcome [3] | outcome [4] | outcome [5] | outcome [6] | Potency [7] | Potency [8]

CN(C)C(=O)CNC(=O)Cc1ccccc1
inactive: outcome [1] | max response [2] 4.97% | outcome [3] | outcome [4] | outcome [5] | outcome [6] | Potency [7] | Potency [8] | Potency [9]

COCCc1ccc(OCC2CO2)cc1 (stereo not drawn)
inactive: outcome [1] | max response [2] 13.1% | outcome [3] | outcome [4] | outcome [5] | outcome [6] | Potency [7] | Potency [8] | Potency [9] | outcome [10]
